# In PubChem BioAssay (EPA / NIEHS):
# Records with an inconclusive call do not appear. The source made the active and inactive calls. The calls were made as follows: active = hit-call score of the fitted dose curve at least 0.9, where 1 is the maximum; inconclusive = response in the unintended direction; inactive = score below 0.9.
# How the values were obtained:
# [1] = biological target: Retinoic acid receptor alpha (Homo sapiens) (UniProt P10276); test: ATG_RARa_TRANS: Attagene TRANS-FACTORIAL HepG2 Assay for human Retinoic Acid Receptor alpha (RARa) (AID 2283005)
# Retinoic acid receptor alpha (Homo sapiens), sequence (P10276 whole entry, looked up, the tested form may be a part): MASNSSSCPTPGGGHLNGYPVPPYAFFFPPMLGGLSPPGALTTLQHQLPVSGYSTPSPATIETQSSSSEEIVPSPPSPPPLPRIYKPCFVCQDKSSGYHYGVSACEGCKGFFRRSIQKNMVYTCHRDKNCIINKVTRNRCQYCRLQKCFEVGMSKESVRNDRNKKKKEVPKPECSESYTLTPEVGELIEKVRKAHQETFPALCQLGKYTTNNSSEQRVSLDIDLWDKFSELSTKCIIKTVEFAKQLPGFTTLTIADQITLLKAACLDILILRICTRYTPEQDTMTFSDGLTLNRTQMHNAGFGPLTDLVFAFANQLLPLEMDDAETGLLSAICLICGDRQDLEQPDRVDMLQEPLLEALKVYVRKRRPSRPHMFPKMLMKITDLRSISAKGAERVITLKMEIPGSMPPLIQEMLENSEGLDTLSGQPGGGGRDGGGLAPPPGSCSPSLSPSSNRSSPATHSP
# Method in brief: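 HepG2 transiently transfected with multiplex GAL4-UAS reporter units including a human RARa–GAL4 chimera; 24 h compound exposure. Reporter mRNA quantified by RT-PCR, 6-FAM labeling and capillary electrophoresis; gain of signal versus DMSO.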
# [2] = biological target: Peroxisome proliferator-activated receptor gamma (Homo sapiens) (UniProt P37231); test: ATG_PPARg_TRANS: Attagene TRANS-FACTORIAL HepG2 Assay for human Peroxisome Proliferator-activated Receptor-gamma (PPARg) (AID 2283007)
# Peroxisome proliferator-activated receptor gamma (Homo sapiens), sequence (P37231 whole entry, looked up, the tested form may be a part): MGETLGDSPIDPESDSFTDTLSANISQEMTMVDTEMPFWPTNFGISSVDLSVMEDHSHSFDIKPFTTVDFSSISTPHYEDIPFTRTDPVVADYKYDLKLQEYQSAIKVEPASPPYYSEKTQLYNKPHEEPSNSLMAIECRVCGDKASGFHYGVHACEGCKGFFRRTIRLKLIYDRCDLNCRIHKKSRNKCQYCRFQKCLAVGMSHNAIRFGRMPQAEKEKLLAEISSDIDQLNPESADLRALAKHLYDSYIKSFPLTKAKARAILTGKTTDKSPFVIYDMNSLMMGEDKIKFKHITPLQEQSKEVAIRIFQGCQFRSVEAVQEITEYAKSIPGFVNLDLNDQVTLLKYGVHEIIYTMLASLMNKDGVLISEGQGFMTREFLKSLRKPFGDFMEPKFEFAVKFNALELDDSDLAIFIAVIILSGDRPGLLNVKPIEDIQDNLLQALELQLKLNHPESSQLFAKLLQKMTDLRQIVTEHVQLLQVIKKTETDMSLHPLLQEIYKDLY
# Method in brief: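 Read-out: reporter mRNA induction, detected by fluorescence after RT-PCR and capillary electrophoresis. Transiently transfected human HepG2 liver cells carrying a chimeric NR-Gal4 construct were dosed for 24 h; activity was fitted upward relative to DMSO.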
# [3] = biological target: Nuclear receptor subfamily 1 group I member 2 (Homo sapiens) (UniProt O75469); test: ATG_PXR_TRANS: Attagene TRANS-FACTORIAL HepG2 Assay for human Pregnane X Receptor (PXR) (AID 2283008)
# Nuclear receptor subfamily 1 group I member 2 (Homo sapiens), sequence (O75469 whole entry, looked up, the tested form may be a part): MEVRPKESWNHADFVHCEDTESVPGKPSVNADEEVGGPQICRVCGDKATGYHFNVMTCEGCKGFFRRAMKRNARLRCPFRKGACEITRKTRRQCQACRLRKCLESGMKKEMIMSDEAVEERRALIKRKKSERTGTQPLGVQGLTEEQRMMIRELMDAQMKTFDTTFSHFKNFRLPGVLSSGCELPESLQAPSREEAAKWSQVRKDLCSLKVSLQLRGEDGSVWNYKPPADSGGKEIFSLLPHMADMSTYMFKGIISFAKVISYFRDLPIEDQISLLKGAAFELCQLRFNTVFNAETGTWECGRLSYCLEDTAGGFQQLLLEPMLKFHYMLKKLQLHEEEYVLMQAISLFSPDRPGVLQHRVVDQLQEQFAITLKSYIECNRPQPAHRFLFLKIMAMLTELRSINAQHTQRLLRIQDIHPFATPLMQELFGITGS
# Method in brief: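 Read-out is fluorescence of labelled reporter cDNA fragments separated by capillary electrophoresis after RT-PCR and HpaI digestion. Source: HepG2 cells carrying PXR-GAL4/UAS reporter constructs, treated 24 h; activity fitted upward relative to DMSO.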
# [4] = biological target: human Retinoic Acid Receptor gamma (RARg), RARG (gene 5916) (UniProt P13631); test: ATG_RARg_TRANS: Attagene TRANS-FACTORIAL HepG2 Assay for human Retinoic Acid Receptor gamma (RARg) (AID 2283009)
# human Retinoic Acid Receptor gamma (RARg), RARG (gene 5916), sequence (P13631 whole entry, looked up): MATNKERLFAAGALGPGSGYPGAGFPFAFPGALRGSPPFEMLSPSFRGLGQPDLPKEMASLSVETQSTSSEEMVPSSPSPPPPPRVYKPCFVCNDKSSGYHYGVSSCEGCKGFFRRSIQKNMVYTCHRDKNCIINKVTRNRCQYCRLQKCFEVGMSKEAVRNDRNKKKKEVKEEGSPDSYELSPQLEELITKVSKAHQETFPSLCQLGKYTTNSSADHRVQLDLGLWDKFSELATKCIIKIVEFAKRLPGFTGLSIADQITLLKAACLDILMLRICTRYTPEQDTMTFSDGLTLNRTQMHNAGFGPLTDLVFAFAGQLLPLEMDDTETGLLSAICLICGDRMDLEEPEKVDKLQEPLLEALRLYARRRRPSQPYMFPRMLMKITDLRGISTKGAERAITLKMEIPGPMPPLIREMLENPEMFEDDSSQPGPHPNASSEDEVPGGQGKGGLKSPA
# Method in brief: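 Transient transfection of HepG2 with multi-reporter constructs, then 24 h chemical treatment. Total RNA isolated, reverse-transcribed, PCR-amplified, fluorescently labelled and resolved by capillary electrophoresis; activity scored as mRNA induction versus DMSO.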
# [5] = biological target: human RAR-related Orphan Receptor gamma (RORg), RORC (gene 6097) (UniProt P51449); test: ATG_RORg_TRANS: Attagene TRANS-FACTORIAL HepG2 Assay for human RAR-related Orphan Receptor gamma (RORg) (AID 2283011)
# human RAR-related Orphan Receptor gamma (RORg), RORC (gene 6097), sequence (P51449 whole entry, looked up, the tested form may be a part): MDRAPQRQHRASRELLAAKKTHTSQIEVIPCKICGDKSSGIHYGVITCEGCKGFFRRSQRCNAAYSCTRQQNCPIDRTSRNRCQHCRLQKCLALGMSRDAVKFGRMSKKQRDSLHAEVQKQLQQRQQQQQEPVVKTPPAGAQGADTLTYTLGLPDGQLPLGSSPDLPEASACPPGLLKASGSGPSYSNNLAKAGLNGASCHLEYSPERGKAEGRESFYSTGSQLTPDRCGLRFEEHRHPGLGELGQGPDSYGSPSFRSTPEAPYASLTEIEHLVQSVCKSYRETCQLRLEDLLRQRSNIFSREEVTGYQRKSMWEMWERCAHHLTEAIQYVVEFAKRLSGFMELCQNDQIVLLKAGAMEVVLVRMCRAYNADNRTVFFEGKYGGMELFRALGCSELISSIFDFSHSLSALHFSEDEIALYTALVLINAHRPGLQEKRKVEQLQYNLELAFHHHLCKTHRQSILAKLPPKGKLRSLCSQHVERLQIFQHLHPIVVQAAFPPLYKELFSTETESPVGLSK
# Method in brief: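 Readout: reporter transcript induction (RT-PCR, fluorescent primer extension, capillary electrophoresis) after 24 h compound exposure of transiently transfected HepG2 cells carrying a RORg-Gal4 chimera and GAL4-UAS reporters; DMSO served as baseline, with increasing signal fitted.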
# [6] = biological target: human Retinoid X Receptor beta (RXRb), RXRB (gene 6257) (UniProt P28702); test: ATG_RXRb_TRANS: Attagene TRANS-FACTORIAL HepG2 Assay for human Retinoid X Receptor beta (RXRb) (AID 2283013)
# human Retinoid X Receptor beta (RXRb), RXRB (gene 6257), sequence (P28702 whole entry, looked up, the tested form may be a part): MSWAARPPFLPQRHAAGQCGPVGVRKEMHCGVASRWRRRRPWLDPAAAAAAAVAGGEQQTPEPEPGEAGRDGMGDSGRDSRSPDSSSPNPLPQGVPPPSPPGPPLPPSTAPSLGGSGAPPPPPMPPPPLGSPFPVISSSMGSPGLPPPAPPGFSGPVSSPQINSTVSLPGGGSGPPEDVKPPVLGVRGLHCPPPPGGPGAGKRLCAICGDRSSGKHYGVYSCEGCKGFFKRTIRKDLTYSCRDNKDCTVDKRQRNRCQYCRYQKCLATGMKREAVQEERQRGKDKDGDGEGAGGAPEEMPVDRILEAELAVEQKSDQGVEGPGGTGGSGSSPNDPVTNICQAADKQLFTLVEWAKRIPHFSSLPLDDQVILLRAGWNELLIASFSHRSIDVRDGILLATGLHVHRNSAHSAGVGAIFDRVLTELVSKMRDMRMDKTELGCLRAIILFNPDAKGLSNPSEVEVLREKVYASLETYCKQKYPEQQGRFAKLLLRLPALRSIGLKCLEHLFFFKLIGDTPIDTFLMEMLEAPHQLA
# Method in brief: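 Transfect HepG2 with GAL4-UAS multi-reporter constructs (chimeric NR-Gal4, TRANS format); dose compound 24 h; isolate RNA, RT-PCR, FAM primer extension, HpaI digest; quantify by capillary electrophoresis; positive direction vs DMSO.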
# [7] = biological target: human Thyroid Receptor alpha (THRa1), THRA (gene 7067) (UniProt P10827); test: ATG_THRa1_TRANS: Attagene TRANS-FACTORIAL HepG2 Assay for human Thyroid Receptor alpha (THRa1) (AID 2283014)
# human Thyroid Receptor alpha (THRa1), THRA (gene 7067), sequence (P10827 whole entry, looked up, the tested form may be a part): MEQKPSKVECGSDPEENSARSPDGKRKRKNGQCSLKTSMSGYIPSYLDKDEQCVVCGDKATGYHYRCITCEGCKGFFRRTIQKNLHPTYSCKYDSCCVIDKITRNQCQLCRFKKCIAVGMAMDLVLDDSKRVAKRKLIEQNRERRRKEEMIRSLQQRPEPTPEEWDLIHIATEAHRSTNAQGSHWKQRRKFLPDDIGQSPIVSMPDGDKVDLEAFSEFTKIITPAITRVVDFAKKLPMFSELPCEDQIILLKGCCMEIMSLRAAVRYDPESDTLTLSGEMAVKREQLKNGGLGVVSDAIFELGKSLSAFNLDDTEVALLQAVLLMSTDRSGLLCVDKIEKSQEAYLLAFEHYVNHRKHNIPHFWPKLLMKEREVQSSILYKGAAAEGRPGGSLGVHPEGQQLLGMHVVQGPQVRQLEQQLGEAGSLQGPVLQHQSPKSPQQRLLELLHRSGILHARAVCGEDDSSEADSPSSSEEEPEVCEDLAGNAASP
# Method in brief: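 HepG2 cells transiently transfected with multiplexed GAL4-UAS reporter units for exogenous chimeric THRa1-Gal4; reporter mRNA measured 24 h after dosing by RT-PCR, 6-FAM labelling, HpaI digestion and capillary electrophoresis. Gain-of-signal fitted versus DMSO baseline.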
# [8] = biological target: human Retinoic Acid Receptor beta (RARb), RARB (gene 5915) (UniProt P10826); test: ATG_RARb_TRANS: Attagene TRANS-FACTORIAL HepG2 Assay for human Retinoic Acid Receptor beta (AID 2283004)
# human Retinoic Acid Receptor beta (RARb), RARB (gene 5915), sequence (P10826 whole entry, looked up, the tested form may be a part): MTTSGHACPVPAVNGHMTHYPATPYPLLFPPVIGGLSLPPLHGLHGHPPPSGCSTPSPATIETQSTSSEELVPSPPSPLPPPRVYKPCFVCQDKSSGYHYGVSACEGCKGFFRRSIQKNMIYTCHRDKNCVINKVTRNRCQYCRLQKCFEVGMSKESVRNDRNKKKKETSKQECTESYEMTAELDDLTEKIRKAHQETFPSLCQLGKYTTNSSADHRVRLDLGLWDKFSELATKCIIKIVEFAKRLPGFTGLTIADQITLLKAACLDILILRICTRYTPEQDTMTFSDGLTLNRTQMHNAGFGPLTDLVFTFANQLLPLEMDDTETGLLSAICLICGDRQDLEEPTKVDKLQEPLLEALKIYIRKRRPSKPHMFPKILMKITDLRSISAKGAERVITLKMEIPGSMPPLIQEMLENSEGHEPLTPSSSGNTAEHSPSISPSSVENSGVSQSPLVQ
# Method in brief: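 HepG2 cells transiently transfected with multiplexed GAL4-UAS reporter units expressing chimeric NR–Gal4 fusions; 24 h compound exposure. Reporter mRNA quantified by RT-PCR, 6-FAM labelling, HpaI digestion and capillary electrophoresis; gain-of-signal fitted against DMSO baseline.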
# [9] = biological target: Retinoic acid receptor RXR-alpha (Homo sapiens) (UniProt P19793); test: ATG_RXRa_TRANS: Attagene TRANS-FACTORIAL HepG2 Assay for human Retinoid X Receptor alpha (RXRa) (AID 2283012)
# Retinoic acid receptor RXR-alpha (Homo sapiens), sequence (P19793 whole entry, looked up, the tested form may be a part): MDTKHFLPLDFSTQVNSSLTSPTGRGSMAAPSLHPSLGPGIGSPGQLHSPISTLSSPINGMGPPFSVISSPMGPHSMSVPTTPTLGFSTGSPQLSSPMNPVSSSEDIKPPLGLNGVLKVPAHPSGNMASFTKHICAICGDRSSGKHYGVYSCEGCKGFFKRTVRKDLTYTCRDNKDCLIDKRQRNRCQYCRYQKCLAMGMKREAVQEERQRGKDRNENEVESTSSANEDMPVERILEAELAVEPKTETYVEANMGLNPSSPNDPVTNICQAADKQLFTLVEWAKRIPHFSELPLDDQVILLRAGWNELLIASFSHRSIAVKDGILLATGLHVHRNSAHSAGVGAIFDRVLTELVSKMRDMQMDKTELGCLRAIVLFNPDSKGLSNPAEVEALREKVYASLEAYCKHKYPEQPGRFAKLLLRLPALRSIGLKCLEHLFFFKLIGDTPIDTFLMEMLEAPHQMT
# Method in brief: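 Transient transfection of human HepG2 with multiple GAL4-UAS reporter constructs; 24 h compound exposure; total RNA isolated, reverse-transcribed, PCR-amplified, 6-FAM labelled, HpaI-cut, resolved by capillary electrophoresis. Positive-direction fit versus DMSO.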
# [10] = biological target: human RAR-related Orphan Receptor beta (RORb), RORB (gene 6096) (UniProt Q92753); test: ATG_RORb_TRANS: Attagene TRANS-FACTORIAL HepG2 Assay for human RAR-related Orphan Receptor beta (RORb) (AID 2283010)
# human RAR-related Orphan Receptor beta (RORb), RORB (gene 6096), sequence (Q92753 whole entry, looked up, the tested form may be a part): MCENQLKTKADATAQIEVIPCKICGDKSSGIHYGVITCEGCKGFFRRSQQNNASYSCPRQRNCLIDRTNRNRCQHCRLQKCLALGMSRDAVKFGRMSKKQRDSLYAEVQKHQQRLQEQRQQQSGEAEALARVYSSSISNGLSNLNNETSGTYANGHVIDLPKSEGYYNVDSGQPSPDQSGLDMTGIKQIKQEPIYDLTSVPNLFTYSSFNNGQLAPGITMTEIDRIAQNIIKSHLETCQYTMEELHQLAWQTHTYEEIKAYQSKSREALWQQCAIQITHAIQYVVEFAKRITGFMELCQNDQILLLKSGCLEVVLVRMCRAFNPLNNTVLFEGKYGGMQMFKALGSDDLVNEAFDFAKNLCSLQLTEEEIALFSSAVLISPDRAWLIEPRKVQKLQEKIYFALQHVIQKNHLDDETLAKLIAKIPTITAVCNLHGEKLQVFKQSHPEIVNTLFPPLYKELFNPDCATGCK
# Method in brief: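 Readout is reporter-gene mRNA induction, detected as fluorescence after RT-PCR and capillary electrophoresis, fitted for gain of signal against DMSO controls. Transiently transfected HepG2 liver cells carrying GAL4-UAS reporter constructs were treated for 24 hours.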
smiles,measurement,setting,value
CCCCC[Si](OCC)(OCC)OCC,outcome,[1],inactive
same,outcome,[2],inactive
same,AC50,[3],7.48 µM (active)
same,outcome,[4],inactive
same,outcome,[5],inactive
same,outcome,[6],inactive
CC[C@]12CCCN3CCc4c(n(c5ccccc45)[C@@](O)(C(=O)OC)C1)[C@@H]32,AC50,[3],2.99 µM (active)
same,outcome,[6],inactive
same,AC50,[7],28.5 µM (active)
C=O,outcome,[8],inactive
same,outcome,[1],inactive
same,outcome,[3],inactive
same,outcome,[4],inactive
same,outcome,[9],inactive
same,outcome,[6],inactive
same,outcome,[7],inactive
C=C(C)C(=O)NCCCN(C)C,outcome,[10],inactive
same,outcome,[9],inactive
same,outcome,[7],inactive
CC(=O)C=CC1=C(C)CCCC1(C)C,AC50,[2],14.1 µM (active)
same,AC50,[6],43.9 µM (active)
CNCCO,outcome,[2],inactive
same,outcome,[3],inactive
same,outcome,[7],inactive
CO[Si](CCCn1c(=O)n(CCC[Si](OC)(OC)OC)c(=O)n(CCC[Si](OC)(OC)OC)c1=O)(OC)OC,outcome,[8],inactive
same,outcome,[2],inactive
same,outcome,[9],inactive
same,outcome,[6],inactive
same,outcome,[7],inactive
CCOC(=S)SSC(=S)OCC,outcome,[2],inactive
same,outcome,[6],inactive
COc1c(Cl)c(Cl)c(Cl)c(Cl)c1Cl,AC50,[3],10.3 µM (active)
same,AC50,[6],6.22 µM (active)
same,outcome,[7],inactive
CCCCN,outcome,[2],inactive
same,outcome,[10],inactive
same,outcome,[9],inactive
same,outcome,[6],inactive
same,outcome,[7],inactive
O=C1C(c2[nH]c3ccc(S(=O)(=O)O)cc3c2O)=Nc2ccc(S(=O)(=O)O)cc21,outcome,[5],inactive
same,outcome,[7],inactive
CC(=O)OCC=Cc1ccccc1,AC50,[2],9.38 µM (active)
same,outcome,[3],inactive
same,outcome,[5],inactive
CCCCNC(=O)NS(=O)(=O)c1ccc(N)cc1,outcome,[1],inactive
same,outcome,[4],inactive
CC(C)(C)c1cc(CCC(=O)NN)cc(C(C)(C)C)c1O,outcome,[3],inactive
same,outcome,[6],inactive
CCCCCCOC(=O)CCCCC,outcome,[8],inactive
same,outcome,[1],inactive
same,outcome,[2],inactive
same,outcome,[3],inactive
same,outcome,[4],inactive
same,outcome,[10],inactive
same,outcome,[9],inactive
CN(C)CCCN,outcome,[2],inactive
same,outcome,[3],inactive
same,outcome,[9],inactive
same,outcome,[6],inactive
same,outcome,[7],inactive
Cc1ccc(C(=O)O)o1,outcome,[3],inactive
same,outcome,[5],inactive
same,outcome,[6],inactive
same,outcome,[7],inactive
Cc1cccc(C)c1[N+](=O)[O-],outcome,[8],inactive
same,outcome,[1],inactive
same,outcome,[3],inactive
same,outcome,[4],inactive
same,outcome,[5],inactive
same,outcome,[7],inactive
CN1Cc2c(N)cccc2C(c2ccccc2)C1 (configuration not stated),outcome,[1],inactive
same,outcome,[2],inactive
same,outcome,[3],inactive
same,outcome,[4],inactive
CC(C)(N)CO,outcome,[3],inactive
same,outcome,[9],inactive
same,outcome,[6],inactive
